# Rows were chosen to be rich in hits. Some 2.9% of all compounds tested hit in one or more screens of this group.
# CRFBP-R2 agonist – CRF-BP/CRF-R2 complex agonism; HEK293 CRF-R2/CRF-BP, calcium dye fluorescence (FLIPR); percent of saturating CRF peptide response; activation, % at 13.2 µM; 350,000 compounds, 0.46% hits; AID 588473;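 active means activation of at least 50%, plus an integration ratio under a set limit after plate pattern correction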;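 further: plate controls were neutral control wells without compound for no effect and CRF at EC100 for full effect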
# MEKK3 PB1 HTS – MEKK3-MEK5 PB1 interaction, increase or decrease | Q99759 | 290,000 compounds, 1.4% hits | binding response (% of control), % at 10 µM | bead-based flow cytometry, Alexa488-MEK5 binding to MEKK3; actives lie on both sides; 0 = blocked by unlabeled MEK5, 100 = vehicle | AID 1529;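 active means binding response more than 3 SD above or below the average of its plate-row segment, actives on both sides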;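 further: Alexa488 bead fluorescence after subtracting the streptavidin-only scavenger bead signal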
# MEKK2wt PB1 HTS – raises or lowers MEK5 binding to wildtype human MEKK2 PB1 domain; Q9Y2U5; bead flow cytometry, Alexa488-MEK5 binding to MEKK2 WT; actives lie on both sides; binding response (% of control), % at 10 µM; 290,000 compounds, 1.1% hits; AID 1531; in the data active means binding response below about 67% or above about 130%
# MEKK2mut PB1 HTS – signal of MEK5 binding to mutant human MEKK2 PB1 domain; bead flow cytometry, Alexa488-MEK5 binding to MEKK2 mutant; percent response, % at 10 µM; 290,000 compounds, 0.35% hits; AID 1530; in the data active means percent response above about 24%, passing the limit was not always enough
# CRFR2-BP antag – CRF-BP/CRF-R2 complex antagonism. HEK293 CRF-R2/CRF-BP, CRF-induced calcium fluorescence. inhibition, % at 11.8 µM. 350,000 compounds, 0.59% hits. AID 588475;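 active means inhibition of the ligand-induced calcium signal above about 50% at the single tested concentration, limit read from the data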
# ABCB6 inh MLPCN – human ABCB6 transporter inhibition; Q9NP58; fluorescence ratio to DMSO, % at 10 µM; AID 602162; 360,000 compounds, 0.19% hits; K562-ABCB6 porphyrin accumulation, flow cytometry, 1 h; stronger effect = lower value;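 active means fluorescence ratio to DMSO below 75%, the collection mean minus 3 SD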;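 further: signal is porphyrin accumulated inside mitochondria; 100% equals median channel fluorescence of DMSO control wells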
# Target sequence (Q9NP58 whole entry, looked up): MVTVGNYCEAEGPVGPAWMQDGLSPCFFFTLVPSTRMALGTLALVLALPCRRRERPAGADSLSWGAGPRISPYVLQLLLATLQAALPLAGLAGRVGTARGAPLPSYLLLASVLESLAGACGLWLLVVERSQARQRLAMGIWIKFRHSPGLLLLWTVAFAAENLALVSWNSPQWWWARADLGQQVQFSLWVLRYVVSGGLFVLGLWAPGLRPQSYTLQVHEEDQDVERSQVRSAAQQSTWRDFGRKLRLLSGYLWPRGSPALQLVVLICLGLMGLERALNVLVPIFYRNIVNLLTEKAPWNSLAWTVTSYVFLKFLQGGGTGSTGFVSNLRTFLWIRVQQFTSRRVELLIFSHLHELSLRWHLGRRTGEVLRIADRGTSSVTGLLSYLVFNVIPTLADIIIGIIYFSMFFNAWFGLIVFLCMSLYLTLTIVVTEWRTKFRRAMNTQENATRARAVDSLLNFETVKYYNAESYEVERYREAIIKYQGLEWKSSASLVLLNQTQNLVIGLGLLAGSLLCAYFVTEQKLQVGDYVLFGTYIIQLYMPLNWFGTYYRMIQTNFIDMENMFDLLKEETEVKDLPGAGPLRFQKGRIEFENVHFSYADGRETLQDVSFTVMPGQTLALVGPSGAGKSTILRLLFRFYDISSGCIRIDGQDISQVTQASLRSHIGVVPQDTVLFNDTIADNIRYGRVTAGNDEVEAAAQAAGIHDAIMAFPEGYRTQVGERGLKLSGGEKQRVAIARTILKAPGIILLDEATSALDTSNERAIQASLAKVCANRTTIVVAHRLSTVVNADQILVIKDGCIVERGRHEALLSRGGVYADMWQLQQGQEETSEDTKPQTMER
# Starred values were filed as active, the others as inactive; . = no result given.
SMILES,CRFBP-R2 agonist,MEKK3 PB1 HTS,MEKK2wt PB1 HTS,MEKK2mut PB1 HTS,CRFR2-BP antag,ABCB6 inh MLPCN
CCNc1ccccc(-c2ccc3ccccc3n2)c1=O,3,120,104,1,-7,95
O=c1[nH]c(C(Cl)Cl)nc2sc3c(c12)CCN(Cc1ccccc1)C3,56*,89,92,-4,5,106
Cc1ccc(Cn2nnc(C(=O)Nc3cccc(C)c3C)c2N)cc1,105*,95,95,-3,-103,104
Cc1nc(SCc2nc3ccc(C(F)(F)F)cc3[nH]2)c2oc3ccccc3c2n1,1,.,.,.,-4,105
Cn1ccnc1SCc1cn2ccccc2n1,7,99,104,3,72*,99
CSCCC(NC(=O)c1ccco1)C(=O)OCC(=O)N1c2ccccc2NC(=O)C1(C)C (stereo not drawn),-1,.,.,.,-2,98
COc1cc(C(=O)Nc2ccc3c(c2)CCN3C(C)=O)cc(OC)c1OC,-2,101,173*,21,5,95
CC1(C)CCc2c([nH]c3ccccc3c2=O)O1,0,110,96,1,-5,100
CCCNC(=O)c1ccccc1NC(=O)c1cccc(-n2cnnn2)c1,-1,.,.,.,-3,91
Cc1cc(-c2ccccc2)nc2cc(C(N)=O)nn12,-2,98,102,18,-8,6.0*
COc1ccc2[nH]c3c(c2c1)CCN1C(=O)C(CC(=O)NCCc2ccccn2)C[C@H](C(=O)N(C(C)C)C(C)C)[C@@]31C (stereo partly drawn),-4,.,.,.,70*,99
COc1ccc(CCn2c(C3CCCCC3)nc3c(c(=O)c4ccccc4n3C)c2=O)cc1,62*,99,85,-4,-17,98
Cc1ccc(NC(=O)c2ccc(-n3cccn3)c([N+](=O)[O-])c2)cc1,1,99,96,-3,20,85
N#CC1=C(N)Oc2cc(O)c(Cl)cc2C1c1ccccc1F (stereo not drawn),192*,104,103,4,-195,103
CCOc1ccc(S(=O)(=O)/N=C(/Nc2ccc(C)c(S(=O)(=O)N3CCOCC3)c2)c2ccccc2)cc1,1,.,.,.,41,100
Cc1ccc(NC(=S)NC(=O)c2ccccc2)cc1NC(=S)NC(=O)c1ccccc1,1,83,2.0*,-11,-32,106
COc1ccc(S(=O)(=O)N2CCCCCC2)cc1C(=O)N(C)Cc1c(F)cccc1Cl,0,.,.,.,7,91
CN(C)c1ccc2c3c(cccc13)C(=O)N(c1ccccc1)C2=O,.,97,89,-9,.,.
COC(=O)c1sc(-c2ccc(C(C)(C)C)cc2)cc1NC(=O)COCC(=O)O,1,102,99,-3,60*,102
CC[N+]1(CC)CC2CCC(C)(C1)C2(C)C (stereo not drawn),-1,99,101,0,-6,94
Cc1ccc(N2C(=O)c3cccc4c(N5CCN(C)CC5)ccc(c34)C2=O)c2cccnc12,89*,98,100,-1,-73,.
Cc1nnc(N2CCOCC2)c2nn(-c3cccc(Cl)c3)c(C)c12,-1,122,80,85*,2,96
O=C1/C(=C\c2ccncc2)CCc2ccccc21,-3,.,.,.,5,101
CN(C)c1nc(N)c(C#N)c(C#N)c1C#N,0,.,.,.,-26,98
CC(C)C(=O)Nc1ccc(NC(=S)NC(=O)c2ccccc2F)cc1,13,100,102,-1,-49,97
CS(=O)(=O)N(CC(=O)N1CCCCCC1)c1cc(Cl)ccc1Cl,0,99,105,2,4,100
O=C(O/N=C(\c1ccccc1)c1ccncc1)c1ccccc1F,-2,104,-8.0*,4,-19,93
CCOC(=O)c1c(C)[nH]c(C)c1C(=O)COC(=O)[C@@H](NC(=O)c1ccco1)C(C)C,1,.,.,.,-7,95

# Bioassay records from PubChem.
